# Reference: PubChem BioAssay AID797 (University of Pittsburgh Molecular Library Screening Center, 2007)
# Out of some 200,000 compounds screened, about 110 (0.055%) were called active. This is one part of a sample in which actives are shown more often than they occur. A number with no mark means an inactive call. Rule as the data show it: active = inhibition above about 50%; inactive = the rest.
# Target: Serine/threonine-protein kinase D1 (Homo sapiens) (UniProt Q15139)
# Assay: inhibitors of human PKD1 kinase, biochemical, fluorescence polarization (AID 797)
# Conditions: PKD1 kinase fluorescence polarization assay; hits give high values; concentration not given here
# Chain of Serine/threonine-protein kinase D1 (Homo sapiens) (Q15139 whole entry, looked up): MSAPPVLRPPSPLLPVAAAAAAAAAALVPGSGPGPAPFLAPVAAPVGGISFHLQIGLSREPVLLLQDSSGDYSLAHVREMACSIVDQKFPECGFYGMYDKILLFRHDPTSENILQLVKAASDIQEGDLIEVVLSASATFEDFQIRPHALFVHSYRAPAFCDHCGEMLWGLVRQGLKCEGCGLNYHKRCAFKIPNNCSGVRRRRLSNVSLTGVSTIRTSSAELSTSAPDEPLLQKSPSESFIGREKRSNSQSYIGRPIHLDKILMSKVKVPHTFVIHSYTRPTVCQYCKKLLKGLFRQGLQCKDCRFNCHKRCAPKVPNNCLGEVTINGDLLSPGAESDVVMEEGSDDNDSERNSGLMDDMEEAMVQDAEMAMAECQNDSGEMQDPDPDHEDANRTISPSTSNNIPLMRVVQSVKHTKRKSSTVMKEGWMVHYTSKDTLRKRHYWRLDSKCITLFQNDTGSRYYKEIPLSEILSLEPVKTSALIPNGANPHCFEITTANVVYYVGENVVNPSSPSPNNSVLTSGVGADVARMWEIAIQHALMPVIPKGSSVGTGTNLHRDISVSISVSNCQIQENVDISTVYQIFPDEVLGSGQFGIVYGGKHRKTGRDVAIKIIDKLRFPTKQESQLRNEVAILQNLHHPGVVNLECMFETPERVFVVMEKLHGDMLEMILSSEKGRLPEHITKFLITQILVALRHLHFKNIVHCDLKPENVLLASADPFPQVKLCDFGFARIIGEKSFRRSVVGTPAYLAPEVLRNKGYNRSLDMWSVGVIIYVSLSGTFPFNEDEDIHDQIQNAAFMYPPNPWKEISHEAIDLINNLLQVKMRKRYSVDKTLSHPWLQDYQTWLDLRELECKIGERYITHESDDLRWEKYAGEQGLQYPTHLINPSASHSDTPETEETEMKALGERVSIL
row,SMILES,inhibition
1,Oc1ccc2ccc3cccc[n+]3c2c1,-0.84%
2,Cc1cccc(NC(=O)c2nnn(-c3cccc(C(F)(F)F)c3)c2N)c1,-0.25%
3,O=C(c1ccccc1)c1ccc(OCC(O)CN2CCCC2)cc1 (stereo not given),13.5%
4,O=C(NC(=S)N1CCN(Cc2ccccc2)CC1)c1ccccc1,-10.3%
5,O=C(N/N=C/c1cccc([N+](=O)[O-])c1)C1CC(=O)N(c2ccc(Br)cc2)C1 (stereo not given),0.4%
6,S=C(NN=C1CCN(Cc2ccccc2)CC1)NC1CCCCC1,1.24%
7,CCC1CO/C(=C(\C(=C(Cl)Cl)N2CCOCC2)[N+](=O)[O-])N1 (stereo not given),-0.65%
8,O=C(Cc1c[nH]c2ccccc12)N/N=C/c1cccc(F)c1,12.4%
9,COc1ccc(CCNC(=O)COC(=O)C2CCCCC2)cc1,1.52%
10,Cn1c(CCC(=O)Nc2ccccc2F)nnc1SCC(=O)Nc1ccccc1Cl,-1.31%
11,C/C(N)=C(/C#N)C(=O)COC(=O)c1cc(-c2cccc(Br)c2)nc2ccccc12,-0.94%
12,CN1CCN(C(c2cc3cc4c(cc3[nH]c2=O)OCCO4)c2nnnn2C2CCCC2)CC1 (stereo not given),-0.35%
13,CC1CCN(c2ccc(C(=O)NCc3ccc4c(c3)OCO4)cc2[N+](=O)[O-])CC1,0.75%
14,CC(C)NC(=S)N1CCN(C(c2ccccc2)c2ccccc2)CC1,3.7%
15,COc1ccc(OCC(=O)NN2Cc3ccccc3C2=N)cc1,8.39%
16,CCN(CC)CCOCCOc1ccc(Cl)c2ccccc12,-3.28%
17,COc1ccc(NC(=S)NCc2cccs2)c(OC)c1,7.19%
18,CCOC(=O)c1c(NC(=O)C2CCN(S(=O)(=O)c3ccc(Cl)cc3)CC2)sc2c1CCCC2,8.85%
19,CCCOC(=O)c1ccc(N2C(=O)c3ccccc3C2=O)cc1,1.49%
20,CC(C)N1CCC(=NNc2ccc([N+](=O)[O-])cc2S(=O)(=O)N2CCOCC2)CC1,-0.4%
21,O=C(CC1SC(=Nc2ccccc2F)N(CCN2CCOCC2)C1=O)Nc1ccc(F)cc1F (stereo not given),1.23%
22,CC(=O)Nc1ccc(NC(=S)NC(=O)/C=C/c2ccccc2)cc1,-7.92%
23,Cc1ccc(C(=O)CNc2ccc(F)cc2)cc1,-19.1%
24,CN1CCN(c2ccc(S(=O)(=O)N3CCCCC3)cc2NC(=O)Cc2ccccc2F)CC1,-6.13%

row,SMILES,inhibition
1,O=C(Cc1cccs1)Nc1cccc(-c2nc3ccccc3[nH]2)c1,-1.91%
2,O=C(Nc1nnc(C2COc3ccccc3O2)o1)c1ccc(F)cc1 (stereo not given),-1.94%
3,CCOc1ccc(N2C(=O)Nc3ccccc3C2(O)C(=O)NCc2ccco2)cc1 (stereo not given),-4.75%
4,COc1ccc(NC(=O)CCNS(=O)(=O)c2ccc3c(c2)c(=O)n(C)c(=O)n3C)cc1OC,-3.26%
5,NC(=O)c1ncc(C(F)(F)F)cc1Oc1ccc(F)cc1,-8.91%
6,Cc1ccc2cc(CCNC(=O)c3c(-c4ccccc4Cl)noc3C)c(=O)[nH]c2c1,0.32%
7,CN(CCc1cnn(C)c1)Cc1cn(C)nc1-c1ccccc1F,0.1%
8,CCc1cc(C(N)=O)c(NC(=O)c2ccc(OC)cc2)s1,-8.2%
9,CCS(=O)(=O)c1ccc2c(c1)N(S(=O)(=O)c1ccccc1)CC(C(=O)O)O2 (stereo not given),2.03%
10,COC(=O)c1ccc(OCC(O)CN(CCO)CC(O)Cn2ccc3ccccc32)cc1 (stereo not given),3.96%
11,COC(=O)[C@@H]1CC[C@H](C)[C@@H](c2ccc(C)cc2)N1C(=O)c1ccc(/C=N/O[C@H](C)c2cn([C@@H]3COC[C@H]3O)nn2)cc1,-8.4%
12,S=C1NC(c2ccccc2)=NCN1c1ccc(Br)cc1,0.72%
13,O=C(Nc1cc(S(=O)(=O)N2CCOCC2)ccc1Cl)c1cc(=O)c2ccccc2o1,-4.37%
14,CCCC1(C(=O)OC)NC(c2ccco2)C2C(=O)N(C)C(=O)C21 (stereo not given),-3.52%
15,Cc1cc(/C=C(/C#N)C(=O)Nc2ccc(Cl)cc2)c(C)n1-c1cccnc1,1.34%
16,CC1(C)CC(=O)C(N=Nc2ccc(S(=O)(=O)N3CCCCCC3)cc2)=C(O)C1,4.42%
17,COc1ccc(N=C2SC(C(=O)Nc3ccc(F)cc3)CC(=O)N2C)cc1 (stereo not given),-4.67%
18,Cc1ccc2c(=O)oc(N(C)C)nc2c1,1.27%
19,O=C(Nc1cccnc1)c1ccc(Cl)cc1[N+](=O)[O-],-1.12%
20,CCCCC(=O)Nc1ccc(C(=O)Nc2cc(C(F)(F)F)ccc2Cl)cc1,-1.39%
21,CC(C)NC(=S)Nc1cccc2cnccc12,-7.44%
22,O=C(/C=C/c1ccc2c(c1)OCO2)NCc1cn2cc(Cl)ccc2n1,-5.4%
23,N#Cc1ccc(-c2nc3cc(C#N)c(C#N)cc3nc2-c2ccccc2)cc1C#N,9.6%
24,CSc1cccc(NC(=S)N(Cc2ccccc2)Cc2ccccn2)c1,-9.2%

row,SMILES,inhibition
1,CCCCCC1CCC(c2nnc(SCC(C)=O)o2)CC1 (stereo not given),-8%
2,Cc1nc2cc(NC(=O)NC3CC3)ccc2n1C,-0.99%
3,CC(C)c1ccc(-c2noc(C3CCCN(S(C)(=O)=O)C3)n2)cc1 (stereo not given),0.73%
4,COCCSc1nnc(NC(=O)c2cc(OC)c(OC)cc2[N+](=O)[O-])s1,-3.97%
5,COc1cccc(C2SCC(=O)N2c2cccc(C)c2)c1OC (stereo not given),-7.34%
6,CNC(=O)COC(=O)c1cc(-c2ccc(OC)cc2)nc2ccccc12,-3.14%
7,Cc1noc(C)c1S(=O)(=O)N1CCCC(C(=O)Nc2nccs2)C1 (stereo not given),-0.06%
8,CCOC(=O)c1cnc(SCC(=O)Nc2ccccc2C(=O)OC)nc1N,-2.4%
9,O=C(CC1NCCc2ccccc21)Nc1cccc(Cl)c1 (stereo not given),-4.65%
10,Cc1c(Br)c([N+](=O)[O-])nn1CC(=O)N1CCN(Cc2ccccc2)CC1,6.58%
11,CCCCSc1nc2ccccc2[nH]1,-6.36%
12,CCc1c(C)nc2c(OC)cccc2c1Cl,-2.35%
13,O=C(NN1C(=O)C2C3C=CC(O3)C2C1=O)c1ccccc1 (stereo not given),-7.27%
14,COc1ccc2ccccc2c1CNc1nnnn1C,-8.73%
15,O=C1CN(C(=O)COC(=O)c2cnc(Cl)c(Cl)c2)c2ccccc2N1,1.7%
16,O=C(COc1ccc(-c2ccccc2)cc1)NN=C1CCCC1,-5.5%
17,O=C(CSc1ccc(-c2ccc(F)cc2)nn1)Nc1ccc2c(c1)OCCO2,-0.29%
18,Cc1cc(C)cc(C(=O)NC(=S)Nc2ccc3[nH]c(=O)[nH]c3c2)c1,20.7%
19,Cc1nc(-c2ccc(Cl)cc2)sc1C(=O)CBr,2.56%
20,CCOC(=O)Cc1ncccc1C(=O)Nc1ccc(OC(F)(F)F)cc1,-0.72%
21,Cc1cc(C)c(C#N)c(SCC(=O)NN2CC(=O)N(c3ccccc3F)CC2=O)n1,-3.74%
22,CC(NC(=O)C(=O)N/N=C/c1ccc(Cl)cc1)c1ccccc1 (stereo not given),-2.86%
23,CN(Cc1ccc2nsnc2c1)Cc1nc(Cc2cccc(F)c2)no1,5.24%
24,O=C1/C(=C/c2cccs2)CCC1C1CCCC1 (stereo not given),-1.44%

row,SMILES,inhibition
1,COc1c(C)cc(C(=O)C2CCCN(S(=O)(=O)c3c(C)noc3C)C2)cc1C (stereo not given),11.5%
2,O=C(NCCCN1CCOCC1)c1ccc(N2CCCC2)c([N+](=O)[O-])c1,-1.03%
3,Cc1ccc(S(=O)(=O)Cc2cc(-c3ccc(Cl)cc3)no2)cc1,-1.03%
4,O=C(CN1CCOCC1)Nc1c(Cl)cc(Cl)cc1Cl,-2.42%
5,CCCCCCNCCn1cnc2c(N)ncnc21,6.16%
6,Cc1ccc2c(c1)N(CC(=O)N(Cc1ccccn1)Cc1ccco1)C(=O)C(C(C)C)O2 (stereo not given),-5.96%
7,COc1cccc(CNC(=O)CCN2C(=S)NC(C)(C)CC2C)c1 (stereo not given),16.6%
8,COc1ccccc1C(=O)NN1C(=O)C2C3C=CC(O3)C2C1=O (stereo not given),52.7% (active)
9,CCC(C)NCC(=O)Nc1ccc([N+](=O)[O-])cc1C(=O)Nc1ccccc1F (stereo not given),-10.9%
10,Cc1ccc(NC(=S)N(CCCN2CCC(C)CC2)Cc2ccco2)cc1,2.06%
11,O=C1CCCC2=C1C(c1cccs1)CC(=O)N2c1ccc(F)cc1 (stereo not given),-3.47%
12,Cc1scc(C(=O)NNC(=S)NCc2ccccc2)c1C,-7.68%
13,COC(=O)C1=C(C)N(c2ccc(C)cc2)/C(=C/c2ccc(O)cc2)C1=O,1.38%
14,Cc1ccc(-n2cc(CN(C)Cc3nccn3C)c(-c3cccc(C)c3)n2)cc1,-5.32%
15,Cc1cccc(/C(N)=N/OC(=O)c2ccccc2Cl)c1,-1.38%
16,CC(Oc1ccc(Cl)cc1)c1ccnn1S(C)(=O)=O (stereo not given),-7.83%
17,CN1C(=O)/C(=C\c2ccc(-c3ccccc3)o2)SC1=S,-6.62%
18,N=C1C(c2nc3ccccc3s2)=C(O)CN1NC(=O)c1ccc([N+](=O)[O-])cc1,-8.3%
19,Cc1cc(N/N=C/c2ccccc2F)c2ccccc2n1,4.69%
20,Cc1ccc(-c2c(C)n([O-])c3c([n+]2=O)CCC3)cc1,-5.77%
21,O=C(Nc1nnc(Cc2ccc(Cl)cc2)s1)c1cccnc1,-1.74%
22,CCn1c2ccccc2c2cc(NC(=O)COC(=O)c3ccccc3Br)ccc21,-14.8%
23,O=C(CCCc1ccccc1)NCc1ccccc1,-6.66%
